Laboratory results published in PubChem BioAssay (Tox21).
Results filed as inconclusive are left out. Calls of active or inactive are those of the source. Unless noted, the call rests on the fitted dose curve; in most records, active means well fitted curve in the direction sought with a large enough effect in the repeat runs; inconclusive means weak or mixed curves; inactive means no such curve, though single readings can be large; an effect the other way counts as inactive or inconclusive.

How the values were obtained:
[1] = qHTS assay to identify small molecule agonists of the hypoxia (HIF-1) signaling pathway - cell viability counter screen (AID 1224844; calls by dose curve; further: nearly all actives have a fitted effect of over 50% in size; further: potency means the concentration at half of the fitted maximal effect)
Method in brief: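 Tox21 10K compounds were added to HRE-bla ME-180 cells (0.5% dialyzed FBS) and incubated 17 hrs at 37C; ATP-based CellTiter-Glo luminescence then reported cell viability in the same wells.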

[2] = qHTS assay to identify small molecule agonists of the hypoxia (HIF-1) signaling pathway (AID 1224846; active means well fitted activation curve with a large enough effect in the signal ratio in the repeat runs, not every such curve was filed as active; the % refers to the signal ratio)
Method in brief: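 Steps: seed ME-180 HRE-bla cells (2,000/well, 0.5% dialyzed FBS); incubate 5 hrs at 37C; pin-transfer compounds or DMSO; incubate 17 hrs; add LiveBLAzer B/G substrate CCF4-AM; measure reporter activation by FRET.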

[3] = qHTS assay to identify small molecule agonists of H2AX - cell viability counter screen (AID 1224847; calls by dose curve;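 further: wild-type CHO-K1 cells; top concentration of the series differs between compounds; nearly all actives have a fitted effect of over 30% in size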)
Method in brief: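 CHO-K1 wt, 1000 cells/well, o/n 37C; cpds 15 conc, 3 h 37C, 0.76% DMSO; CellTiter-Glo, 30 min RT, luminescence.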

[4] = qHTS assay to identify small molecule antagonists of the estrogen related receptor (ERR) signaling pathway from Tox21 library (AID 1224848); further: nearly all actives have a fitted effect of over 50% in size; further: potency means the concentration at half of the fitted maximal effect
Method in brief: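 Antagonist-mode screen of the Tox21 10K library in an NTP-provided ERR reporter cell line; 18 h compound exposure at 37 C, luminescence measured with ONE-Glo.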

[5] = qHTS assay to identify small molecule agonists of the estrogen related receptor (ERR) signaling pathway from Tox21 library (AID 1224849; calls by dose curve; further: nearly all actives have a fitted effect of over 15% in size); settings: ERR reporter cell line, ONE-Glo luciferase, 18 h; at 92.4 µM (top of the series) unless noted
Method in brief: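 Agonist signal is luciferase luminescence from an ERR reporter cell line treated 18 h at 37 C with DMSO-dissolved compounds, read 30 min after ONE-Glo addition at room temperature.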

[6] = qHTS RealTime-Glo MT Cell Viability Assay in HepG2 cells - 24 hour (AID 1224867); further: nearly all actives have a fitted effect of over 50% in size
Method in brief: (§1)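 Luminescence read-out: viable HepG2 cells reduce a prosubstrate to a NanoLuc substrate, giving a signal proportional to live cell number. Reads taken at 0, 8, 16, 24, 32 and 40 h of compound exposure at 37 C.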

[7] = A CellTox Green Cytotoxicity Assay to monitor cytotoxicity in HEK293 cells - 0 hour (AID 1224869); further: nearly all actives have a fitted effect of over 50% in size
Method in brief: (§2)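 Cytotoxicity was tracked continuously in HEK293 cells by a DNA-binding dye excluded from viable cells. Compounds were transferred in DMSO 5 h after seeding; fluorescence was recorded at intervals up to 40 h.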

[8] = qHTS RealTime-Glo MT Cell Viability Assay in HepG2 cells - 40 hour (AID 1224870); further: nearly all actives have a fitted effect of over 50% in size
Method in brief: (§3)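 Real-time viability: cells seeded at 600 per well together with NanoLuc and cell-permeant prosubstrate, compounds added after 5 h incubation. Luminescence tracked at 0, 8, 16, 24, 32 and 40 h of exposure.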

[9] = A CellTox Green Cytotoxicity Assay to monitor cytotoxicity in HEK293 cells - 40 hour (AID 1224871); further: nearly all actives have a fitted effect of over 45% in size; further: potency means the concentration at half of the fitted maximal effect
Method in brief: as §2

[10] = qHTS RealTime-Glo MT Cell Viability Assay in HEK293 cells - 16 hour (AID 1224872)
Method in brief: (§4)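 Nonlytic real-time viability readout: viable cells convert prosubstrate to NanoLuc substrate, giving luminescence proportional to live cell number. HEK293, 600 cells/well, compound added after 5 h, continuous culture at 37 C.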

[11] = qHTS RealTime-Glo MT Cell Viability Assay in HepG2 cells - 8 hour (AID 1224873); further: nearly all actives have a fitted effect of over 55% in size
Method in brief: as §3

[12] = A CellTox Green Cytotoxicity Assay to monitor cytotoxicity in HepG2 cells - 24 hour (AID 1224878); further: nearly all actives have a fitted effect of over 45% in size; further: potency means the concentration at half of the fitted maximal effect
Method in brief: (§5)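 Real-time, homogeneous cytotoxicity readout: dead-cell DNA staining by CellTox Green in HepG2 monolayers, fluorescence measured at timed intervals up to 40 h of continuous compound exposure.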

[13] = qHTS assay to identify small molecule agonists of H2AX (AID 1224845; active means well fitted activation curve with a large enough effect in the signal ratio in the repeat runs, not every such curve was filed as active; the % refers to the signal ratio)
Method in brief: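 Phospho-H2AX Ser139 measured by HTRF (ex 320 nm; em 665 and 620 nm) after 24 hr antibody incubation. Compounds, 15 concentrations, 0.76% DMSO, were applied to CHO-K1 cells for 3hr at 37C before lysis.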

[14] = qHTS RealTime-Glo MT Cell Viability Assay in HEK293 cells - 32 hour (AID 1224868)
Method in brief: as §4

[15] = qHTS RealTime-Glo MT Cell Viability Assay in HEK293 cells - 40 hour (AID 1224874); settings: RealTime-Glo luminescence; max response: stronger effect = lower value; further: nearly all actives have a fitted effect of over 50% in size
Method in brief: (§6)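 Nonlytic bioluminescent viability monitoring. HEK293 at 600 cells/well with reagent; 5 h settle; compound transfer by pintool; plates held at 37 C and read at set time points.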

[16] = A CellTox Green Cytotoxicity Assay to monitor cytotoxicity in HEK293 cells - 24 hour (AID 1224875); further: nearly all actives have a fitted effect of over 45% in size; further: potency means the concentration at half of the fitted maximal effect
Method in brief: as §2

[17] = A CellTox Green Cytotoxicity Assay to monitor cytotoxicity in HepG2 cells - 16 hour (AID 1224876); further: nearly all actives have a fitted effect of over 45% in size
Method in brief: as §5

[18] = qHTS RealTime-Glo MT Cell Viability Assay in HEK293 cells - 0 hour (AID 1224880); further: nearly all actives have a fitted effect of over 45% in size; further: potency means the concentration at half of the fitted maximal effect; on activity change, negative = cytotoxicity: top concentration of the series differs between compounds
Method in brief: as §6

[19] = qHTS RealTime-Glo MT Cell Viability Assay in HepG2 cells - 32 hour (AID 1224877); further: nearly all actives have a fitted effect of over 55% in size
Method in brief: as §1

[20] = A CellTox Green Cytotoxicity Assay to monitor cytotoxicity in HepG2 cells - 40 hour (AID 1224879); further: nearly all actives have a fitted effect of over 40% in size; further: potency means the concentration at half of the fitted maximal effect
Method in brief: as §5
On the % scale 0 is the no-effect control and ±100 the full control effect.

CN1CCC(=C2c3ccccc3CCc3sccc32)CC1
inactive: outcome [2] | Potency [3] | Potency [4] | activity change, positive = activation [5] -9.84% [at 42.5 µM] | Potency [6] | Potency [7] | Potency [8] | Potency [9] | Potency [10] | Potency [11]
active: Potency [1] 16.9 µM | Potency [12] 23.9 µM

CCOC(=S)SSC(=S)OCC
inactive: Potency [1] | Potency [13] | Potency [3] | Potency [6] | Potency [14] | Potency [7] | Potency [8] | Potency [10] | Potency [11] | max response [15] 1.68% | Potency [16] | Potency [17] | Potency [12] | Potency [18]

CCOc1nc2cccc(C(=O)O)c2n1Cc1ccc(-c2ccccc2-c2nn[nH]n2)cc1
inactive: Potency [1] | Potency [13] | Potency [3] | Potency [4] | activity change, positive = activation [5] 4.21% [at 42.5 µM] | Potency [6] | Potency [7] | Potency [8] | Potency [9] | Potency [10] | Potency [11] | max response [15] 9.75% | Potency [16] | Potency [17] | Potency [19] | Potency [12] | Potency [18]

CCC(C)N(C)C(=O)c1cc2ccccc2c(-c2ccccc2Cl)n1 (stereo unspecified)
active: Potency [12] 25.2 µM | Potency [20] 28.2 µM | Potency [18] 31.7 µM
inactive: Potency [1] | Potency [13] | Potency [6] | Potency [7] | Potency [8] | Potency [9] | Potency [11] | Potency [17] | Potency [19]

C#CCOC(=O)[C@@H](C)Oc1ccc(Oc2ncc(Cl)cc2F)cc1
inactive: Potency [1] | Potency [13] | Potency [3] | Potency [4] | activity change, positive = activation [5] -13.6% | Potency [6] | Potency [14] | Potency [7] | Potency [8] | Potency [10] | Potency [11] | max response [15] -16.3% | Potency [16] | Potency [19] | Potency [12] | Potency [20] | Potency [18]

CC(=O)/C(C)=C/C1C(C)=CCCC1(C)C (stereo unspecified)
inactive: Potency [1] | Potency [13] | Potency [4] | activity change, positive = activation [5] 5.66% | Potency [6] | Potency [14] | Potency [7] | Potency [8] | Potency [11] | max response [15] -10.3% | Potency [17] | Potency [19] | Potency [18]
active: Potency [9] 17.4 µM | Potency [16] 17.4 µM

CC[C@H](C)[C@H](N)C(=O)O
inactive: Potency [1] | Potency [13] | Potency [3] | Potency [4] | activity change, positive = activation [5] 5.77% [at 42.5 µM] | Potency [6] | Potency [14] | Potency [7] | Potency [8] | Potency [10] | Potency [11] | max response [15] -1.16% | Potency [17] | Potency [19] | Potency [12] | Potency [20] | Potency [18]

O=CNc1ccccc1
inactive: Potency [1] | Potency [13] | Potency [3] | Potency [4] | activity change, positive = activation [5] -1.57% | Potency [6] | Potency [14] | Potency [7] | Potency [8] | Potency [9] | Potency [10] | max response [15] -8.05% | Potency [12] | Potency [20] | Potency [18]

Cl/C(=C\n1cncn1)c1ccc(Cl)cc1Cl
inactive: Potency [1] | Potency [13] | Potency [3] | activity change, positive = activation [5] -21.8% [at 42.5 µM] | Potency [6] | Potency [14] | Potency [7] | Potency [8] | Potency [9] | Potency [11] | max response [15] -23.8% | Potency [16] | Potency [17] | Potency [12] | Potency [20] | Potency [18]

CCCCOC(=O)c1ccccc1C(=O)OCC(CC)CCCC (stereo unspecified)
inactive: Potency [1] | Potency [13] | Potency [3] | Potency [6] | Potency [14] | Potency [7] | Potency [8] | Potency [9] | Potency [10] | max response [15] -10% | Potency [17] | Potency [12] | Potency [20] | Potency [18]

CCc1nn(C2CCCCC2)c2cc(C3(C#N)CCC(C(=O)O)CC3)ccc12 (stereo unspecified)
active: Potency [4] 48.6 µM
inactive: Potency [1] | outcome [2] | Potency [3] | activity change, positive = activation [5] -46.5% | Potency [6] | Potency [14] | Potency [7] | Potency [8] | Potency [9] | Potency [11] | max response [15] 0.457% | Potency [16] | Potency [19] | Potency [12] | Potency [18]

CN1CCC(OC(c2ccccc2)c2ccccc2)CC1
inactive: Potency [1] | Potency [13] | Potency [3] | Potency [6] | Potency [14] | Potency [7] | Potency [8] | Potency [9] | Potency [10] | Potency [16] | Potency [17] | Potency [19] | Potency [12] | Potency [20] | Potency [18]

CCCCCCCCCCCCC(=O)O
inactive: Potency [1] | Potency [13] | Potency [3] | Potency [6] | Potency [14] | Potency [7] | Potency [8] | Potency [9] | Potency [10] | Potency [11] | max response [15] 0.0822% | Potency [19] | Potency [12] | Potency [20] | Potency [18]

Cc1cccc(OCCOc2cccc(C)c2)c1
inactive: Potency [1] | Potency [13] | Potency [4] | activity change, positive = activation [5] 10.4% | Potency [6] | Potency [7] | Potency [8] | Potency [9] | Potency [10] | Potency [11] | max response [15] -15.5% | Potency [16] | Potency [18]

Nc1ccc(C(=O)N2CC3CC(CN(Cc4ccccc4)C3)C2)cc1
inactive: Potency [1] | Potency [13] | Potency [4] | activity change, positive = activation [5] -11% [at 42.5 µM] | Potency [6] | Potency [14] | Potency [7] | Potency [8] | Potency [9] | Potency [10] | max response [15] -8.65% | Potency [16] | Potency [19] | Potency [12] | Potency [20] | Potency [18]

NC[C@H]1O[C@H](O[C@H]2[C@H](O)[C@@H](O[C@H]3O[C@H](CO)[C@@H](O)[C@H](N)[C@H]3O)[C@H](N)C[C@@H]2N)[C@H](O)[C@@H](O)[C@@H]1O
inactive: activity change, negative = cytotoxicity [1] -8.41% [at 6.97 µM] | activation (H2AX phosphorylation) [13] -0.622% [at 14 µM] | activity change, negative = cytotoxicity [3] 4.56% [at 14 µM] | activity, negative = inhibition [4] 17.9% [at 8.39 µM] | activity change, positive = activation [5] 8.77% [at 8.39 µM] | activity change, negative = cytotoxicity [6] -0.929% [at 6.97 µM] | activity change, negative = cytotoxic [14] 12.4% [at 6.97 µM] | cytotoxicity [7] 6.99% [at 6.97 µM] | activity change, negative = cytotoxic [8] -6.23% [at 6.97 µM] | viability change, negative = cytotoxic [11] 5.97% [at 6.97 µM] | max response [15] 12.1% | activity change [16] 8.95% [at 6.97 µM, stronger effect = higher value] | cytotoxicity increase [17] 10.8% [at 6.97 µM] | activity change, negative = cytotoxic [19] -15.9% [at 6.97 µM] | cytotoxicity [12] 10.9% [at 6.97 µM] | cytotoxicity increase [20] 9.32% [at 6.97 µM] | activity change, negative = cytotoxicity [18] 12.9% [at 6.97 µM]
